What all share (type): functional
The test system of assay [1] is Plasmodium falciparum. Nature of the assay: GSK_TCMDC: Inhibition of Plasmodium falciparum 3D7 in whole red blood cells, using parasite LDH activity as an index of growth. Test compounds present at 2uM.
In assay [2] the test system is Plasmodium falciparum. Description: GSK_TCMDC: Inhibition of Plasmodium falciparum Dd2 in whole red blood cells, using parasite LDH activity as an index of growth. Test compounds present at 2uM.
In a further assay the test system is HepG2. Nature of the assay: GSK_TCMDC: Percent inhibition of human HepG2 cell line. Test compounds present at 10uM.

Several values for one entry are separate records, joined by “and”; a condition that tells them apart may be missing. Identical values can stand only once.

On to `CCCc1cc(O)c2c3c(c(=O)oc2c1)CN(C)CC3`, for which the Inhibition (in general, how much of the control response was suppressed) in the assay with Plasmodium falciparum [1] was 98%; in the assay on Plasmodium falciparum [2] it was 50%; in the assay with HepG2, 12%.
In the same order, the values of `Cl.c1ccc2c(NCCCCCCNc3c4c(nc5ccccc35)CCCC4)c3c(nc2c1)CCCC3` are 100%, 51% and 90%.
On the same counts, the results for `COC(=O)/C=C/c1ccc(CC(C)NCC(O)c2cccc(C(F)(F)F)c2)cc1` (centres undefined) are 97%, 96% and 16%.
On the same counts, the results for `Brc1cnc(NC2=NCCN2)c(Br)c1.Cl` are 99%, 0% and 0%.
As to `O=C(NCc1ccc(S(=O)(=O)N2CCC(CN3CCC(c4c[nH]c5ccccc45)CC3)CC2)s1)c1ccccc1`, the Inhibition was found to be 92% in the assay with Plasmodium falciparum [1], 21% with Plasmodium falciparum [2] and 32% in the assay on HepG2.
In the case of `Cc1ccc(-n2nc(C)c3c2NC(=O)CSC3c2ccsc2)cc1` (centres undefined), the Inhibition in the assay on Plasmodium falciparum [1] amounted to 97%; in the assay on Plasmodium falciparum [2] it was 11%; in the assay on HepG2, 0%.
In the assay on Plasmodium falciparum [1], `CCN(CC)CCCC(C)Nc1ccnc2cc(Cl)ccc12.O=P(O)(O)O.O=P(O)(O)O` (centres undefined) [CHLOROQUINE PHOSPHATE] came in with an Inhibition of 100%.
With `Cc1ccc(C)c(C=CC(=O)NC2CCC(CN3CCC(c4c[nH]c5ccccc45)CC3)CC2)c1` (centres undefined), the Inhibition is 100% with Plasmodium falciparum [1]; 55% and 80% with Plasmodium falciparum [2]; 46% and 38% with HepG2.
On to `Cc1ccc(CC(C)(C)NCC(O)c2cccc(C(F)(F)F)c2)cc1.O=C(O)/C=C/C(=O)O` (centres undefined), for which the figures for the Inhibition in the assay on Plasmodium falciparum [1], in the assay on Plasmodium falciparum [2] and in the assay on HepG2 were 97%, 92% and 19%, respectively.
Consider `Cc1cc(O)cc2c(C3CCN(CC4CCC(NC(=O)/C=C/c5ccccc5Cl)CC4)CC3)c[nH]c12` (centres undefined), for which the Inhibition in the assay with Plasmodium falciparum [1] stood at 99%; in the assay with Plasmodium falciparum [2], 84%; with HepG2 it was 21%.
On the same counts, the results for `CC[C@H]1CN2CC[C@@H]1C[C@H]2[C@H](O)c1cc(N2CCC(O)(c3ccccc3)CC2)nc2ccc(OC)cc12` are 100%, 98% and 14%.
On to `COc1ccc(C(=O)c2ccc3[nH]cc(C4=CCN(C)CC4)c3c2)cc1`, for which the Inhibition in the assay on Plasmodium falciparum [1] is recorded as 88%; with Plasmodium falciparum [2], 55%.
Turning to `O=C(/C=C/c1ccc(Cl)c(Cl)c1)NC1CCC(N2CCC(c3c[nH]c4ccccc34)CC2)CC1` (centres undefined), the Inhibition in the assay on Plasmodium falciparum [1] came out at 100%; in the assay on Plasmodium falciparum [2], 69%; in the assay on HepG2, 41%.
On the same counts, the results for `O=C(C=Cc1ccccc1O)N1CCC(CN2CCC(c3c[nH]c4ccccc34)CC2)CC1` are 98%, 43% and 27%.
For `N=C(N)NC(=O)Nc1ccc([N+](=O)[O-])c(Cl)c1`, the Inhibition in the assay on Plasmodium falciparum [1] was found to be 90%; in the assay on Plasmodium falciparum [2], 12%.
On to `NCc1ccc(-c2ccccc2CN(C(=O)Nc2ccccc2)C2CCN(Cc3ccccc3)CC2)cc1.O=C(O)C(F)(F)F`, for which the Inhibition with Plasmodium falciparum [1] stood at 100%; in the assay on Plasmodium falciparum [2], 35%; in the assay on HepG2 it was 36%.
On the same counts, the results for `COc1ccc(OC)c(C(O)C(C)NCc2cc(Cl)ccc2O)c1.Cl` (centres undefined) are 97%, 99% and 11%.
In the same order, the values of `O=C(NC1CCC(N2CCC3(CC2)C(=O)NCN3c2ccccc2)CC1)c1cc2ccccc2[nH]1` (centres undefined) are 98%, 40% and 0%.
In the same order, the values of `CC[C@H]1CN2CC[C@H]1C[C@H]2[C@H](O)c1cc(N2CCC3CCCCC3C2)nc2ccc(OC)cc12` (some centres undefined) are 100%, 99% and 50%.
In the case of `O=C1c2ccccc2CCC1CCN1CC=C(c2c[nH]c3ccccc23)CC1` (centres undefined), the Inhibition with Plasmodium falciparum [1] is 89%; in the assay on Plasmodium falciparum [2], 83%; in the assay with HepG2, 5%.
Turning to `Cn1nc(-c2ccc(S(=O)(=O)NC3CCC(CN4CCC(c5c[nH]c6ccccc56)CC4)CC3)s2)cc1C(F)(F)F` (centres undefined), the Inhibition in the assay on Plasmodium falciparum [1] was 96% and 98%; in the assay with Plasmodium falciparum [2], 24% and 29%; with HepG2, 35% and 38%.
As to `O=C(Nc1cc(C(F)(F)F)cc(C(F)(F)F)c1)NC1CCC(CN2CCC(c3c[nH]c4ccccc34)CC2)CC1` (centres undefined), the Inhibition in the assay on Plasmodium falciparum [1] was 97% and 100%; in the assay with Plasmodium falciparum [2], 98% and 72%.
Turning to `COC(=O)c1ccc(CC(C)NCC(O)c2cccc(OCc3ccccc3)c2)cc1.Cl` (centres undefined), the Inhibition came to 86% in the assay on Plasmodium falciparum [1], 37% in the assay on Plasmodium falciparum [2] and 11% in the assay on HepG2.
In the same order, the values of `O=C(/C=C/c1ccc(Cl)c(Cl)c1)N1CCC(CN2CCC(c3c(-c4ccccc4)[nH]c4ccccc34)CC2)CC1` are 100%, 99% and 43%.
On the same counts, the results for `OC(CNC1CCCCC1)c1ccc(Cl)c(Cl)c1` (centres undefined) are 99%, 96% and 17%.
On the same counts, the results for `OC(CNC12CC3CC(CC(C3)C1)C2)c1cccc(C(F)(F)F)c1` (centres undefined) are 97%, 98% and 16%.
For the compound `C/C=C1/CN2CC[C@H]1C[C@H]2[C@H](O)c1ccnc2ccc(OC)cc12`, the results for the Inhibition in the assay with Plasmodium falciparum [1], in the assay on Plasmodium falciparum [2] and with HepG2 were 99%, 45% and 0%, respectively.
Take `CCC1=C[C@@H]2CN(C1)Cc1c([nH]c3ccccc13)[C@@](C(=O)OC)(c1cc3c(cc1OC)N(C)[C@H]1[C@@](O)(C(=O)OC)[C@H](O)[C@]4(CC)C=CCN5CC[C@]31[C@@H]54)C2.O=S(=O)(O)O`: the Inhibition was found to be 98% in the assay with Plasmodium falciparum [1] and 99% with Plasmodium falciparum [2].
On to `COc1ccccc1CNCC(O)c1cc(C(F)(F)F)ccc1C(F)(F)F` (centres undefined), for which the figures for the Inhibition with Plasmodium falciparum [1], with Plasmodium falciparum [2] and with HepG2 were 100%, 95% and 10%, respectively.
For the compound `Cc1ccc2[nH]cc(C3CCN(CC4CCC(NC(=O)/C=C/c5ccc(Cl)c(Cl)c5)CC4)CC3)c2c1` (centres undefined), the Inhibition is 100% and 94% in the assay on Plasmodium falciparum [1]; 86% and 46% in the assay with Plasmodium falciparum [2]; 37% and 29% in the assay on HepG2.
